This passage reports Potency and activity change, negative = inhibition results from PubChem BioAssay (Tox21).

Records with an inconclusive call do not appear. Activity calls are given as the source filed them. The call rests on the fitted dose curve; in most records, active means well fitted curve in the direction sought with a large enough effect in the repeat runs; inconclusive means weak or mixed curves; inactive means no such curve, though single readings can be large; an effect the other way counts as inactive or inconclusive.

The target of test [1] is Cytochrome P450 2C9 (Homo sapiens) (UniProt P11712). The test can be described thus: Cytochrome P450 Family 2 Subfamily C Member 9 (CYP2C9) small molecule antagonists: luciferase reporter qHTS assay (AID 1671198). On activity change, negative = inhibition: series mostly up to about 120 µM. The method in brief:
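P450-Glo proluciferin substrate with CYP2C9 enzyme; 10 min RT preincubation, then NADPH regeneration 1 h at 37C; luciferin detection reagent 20 min RT, luminescence in relative luminescence units.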

The target of test [2] is Voltage-gated inwardly rectifying potassium channel KCNH2 (Homo sapiens) (UniProt Q12809). The experiment in a line: Human Ether-a-go-go-Related Gene (hERG) channel small molecule antagonists: fluorescence cell-based qHTS assay (AID 1671200).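 On activity change, negative = inhibition: hERG-expressing U2OS cells given a thallium stimulus after FluxOR II dye loading; series mostly up to about 77 µM.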 An outline of the steps:
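Channel function was assessed by thallium flux. Cells seeded the previous day and kept at 37 C took up FluxOR II dye over 1 h in the dark at room temperature, then sat another 10 min before stimulation.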
A general note: Block of hERG is tested as a sign of cardiac risk.

Test [3] deals with Cytochrome P450 3A4 (Homo sapiens) (UniProt P08684). The experiment in a line: Cytochrome P450 Family 3 Subfamily A Member 4 (CYP3A4) small molecule antagonists: luciferase reporter qHTS assay (AID 1671201). On activity change, negative = inhibition: series mostly up to about 120 µM. An outline of the steps: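 Compounds in DMSO were pin-transferred onto CYP3A4 enzyme-substrate mix and held 10 min at room temperature. NADPH regenerating solution started the reaction for 1 h; luciferin detection reagent stopped it, and luminescence was read after 20 min.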
On the technique in general: A reporter such as luciferase makes a cellular process visible.

In test [4] the target is Cytochrome P450 1A2 (Homo sapiens) (UniProt P05177). The experiment in a line: Cytochrome P450 Family 1 Subfamily A Member 2 (CYP1A2) small molecule antagonists: luciferase reporter qHTS assay (AID 1671199). On activity change, negative = inhibition: series mostly up to about 120 µM. An outline of the steps: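 Inhibition of CYP1A2 conversion of proluciferin to luciferin, detected by luminescence. Reaction run 1 h at room temperature with NADPH regeneration after brief compound preincubation.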
Further: nearly all actives have a fitted effect of over 50% in size.
On the % scale 0 is the no-effect control and ±100 the full control effect; potency means the concentration at half of the fitted maximal effect.

Sequence of Voltage-gated inwardly rectifying potassium channel KCNH2 (Homo sapiens) (Q12809 whole entry, looked up): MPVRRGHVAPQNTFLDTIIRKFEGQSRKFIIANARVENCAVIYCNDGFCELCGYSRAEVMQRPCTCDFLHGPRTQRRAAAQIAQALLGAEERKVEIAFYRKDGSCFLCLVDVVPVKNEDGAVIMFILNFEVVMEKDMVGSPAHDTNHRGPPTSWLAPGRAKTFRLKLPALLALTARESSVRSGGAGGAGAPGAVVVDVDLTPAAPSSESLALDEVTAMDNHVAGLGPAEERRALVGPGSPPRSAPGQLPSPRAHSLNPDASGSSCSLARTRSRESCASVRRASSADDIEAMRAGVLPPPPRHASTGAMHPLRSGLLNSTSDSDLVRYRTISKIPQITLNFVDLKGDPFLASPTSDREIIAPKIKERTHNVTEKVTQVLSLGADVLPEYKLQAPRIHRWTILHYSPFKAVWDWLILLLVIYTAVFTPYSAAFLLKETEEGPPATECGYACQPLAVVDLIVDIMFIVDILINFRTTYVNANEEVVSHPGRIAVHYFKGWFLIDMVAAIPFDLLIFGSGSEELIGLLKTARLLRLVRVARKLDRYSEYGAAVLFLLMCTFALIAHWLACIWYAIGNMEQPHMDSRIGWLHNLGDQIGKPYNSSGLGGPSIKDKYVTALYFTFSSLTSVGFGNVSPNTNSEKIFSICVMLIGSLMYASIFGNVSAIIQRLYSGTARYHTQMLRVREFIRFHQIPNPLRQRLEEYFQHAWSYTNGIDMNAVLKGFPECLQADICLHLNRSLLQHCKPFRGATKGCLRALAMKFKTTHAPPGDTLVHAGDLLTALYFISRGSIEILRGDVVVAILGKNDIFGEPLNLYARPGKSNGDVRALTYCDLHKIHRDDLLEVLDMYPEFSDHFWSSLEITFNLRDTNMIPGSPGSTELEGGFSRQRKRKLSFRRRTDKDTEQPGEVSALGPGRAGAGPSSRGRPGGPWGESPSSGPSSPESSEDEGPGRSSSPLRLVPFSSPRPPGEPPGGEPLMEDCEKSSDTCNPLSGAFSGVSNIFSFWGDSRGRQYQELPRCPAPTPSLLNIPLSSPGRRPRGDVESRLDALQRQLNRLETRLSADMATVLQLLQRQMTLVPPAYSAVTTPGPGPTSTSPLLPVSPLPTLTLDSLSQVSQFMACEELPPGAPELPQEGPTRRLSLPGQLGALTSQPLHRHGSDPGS
Sequence of Cytochrome P450 2C9 (Homo sapiens) (P11712 whole entry, looked up): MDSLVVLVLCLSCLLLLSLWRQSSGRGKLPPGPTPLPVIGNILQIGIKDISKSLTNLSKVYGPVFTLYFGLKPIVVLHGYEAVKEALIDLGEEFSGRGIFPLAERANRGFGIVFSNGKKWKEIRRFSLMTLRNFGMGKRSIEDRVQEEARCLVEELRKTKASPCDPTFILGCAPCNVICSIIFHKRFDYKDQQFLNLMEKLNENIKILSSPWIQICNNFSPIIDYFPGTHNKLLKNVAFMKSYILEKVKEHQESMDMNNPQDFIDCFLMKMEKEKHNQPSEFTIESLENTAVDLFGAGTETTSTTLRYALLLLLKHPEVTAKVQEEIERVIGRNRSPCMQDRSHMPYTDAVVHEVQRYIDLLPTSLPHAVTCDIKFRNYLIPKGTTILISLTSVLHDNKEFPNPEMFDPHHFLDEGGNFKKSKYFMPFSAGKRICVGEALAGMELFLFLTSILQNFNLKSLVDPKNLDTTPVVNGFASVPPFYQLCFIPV
Sequence of Cytochrome P450 1A2 (Homo sapiens) (P05177 whole entry, looked up): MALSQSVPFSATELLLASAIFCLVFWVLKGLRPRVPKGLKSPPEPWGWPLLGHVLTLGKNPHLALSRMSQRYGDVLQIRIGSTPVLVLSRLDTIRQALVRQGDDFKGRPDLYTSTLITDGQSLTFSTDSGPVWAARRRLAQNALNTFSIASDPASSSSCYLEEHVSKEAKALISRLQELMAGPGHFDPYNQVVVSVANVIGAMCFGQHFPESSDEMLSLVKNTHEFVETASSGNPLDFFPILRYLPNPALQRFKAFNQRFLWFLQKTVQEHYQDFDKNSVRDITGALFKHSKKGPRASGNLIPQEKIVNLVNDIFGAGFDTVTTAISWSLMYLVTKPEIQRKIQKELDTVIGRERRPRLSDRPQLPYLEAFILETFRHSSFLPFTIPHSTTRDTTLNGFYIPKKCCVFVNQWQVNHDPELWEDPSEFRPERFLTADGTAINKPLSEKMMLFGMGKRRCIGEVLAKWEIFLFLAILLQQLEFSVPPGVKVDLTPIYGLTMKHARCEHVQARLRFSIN
Sequence of Cytochrome P450 3A4 (Homo sapiens) (P08684 whole entry, looked up): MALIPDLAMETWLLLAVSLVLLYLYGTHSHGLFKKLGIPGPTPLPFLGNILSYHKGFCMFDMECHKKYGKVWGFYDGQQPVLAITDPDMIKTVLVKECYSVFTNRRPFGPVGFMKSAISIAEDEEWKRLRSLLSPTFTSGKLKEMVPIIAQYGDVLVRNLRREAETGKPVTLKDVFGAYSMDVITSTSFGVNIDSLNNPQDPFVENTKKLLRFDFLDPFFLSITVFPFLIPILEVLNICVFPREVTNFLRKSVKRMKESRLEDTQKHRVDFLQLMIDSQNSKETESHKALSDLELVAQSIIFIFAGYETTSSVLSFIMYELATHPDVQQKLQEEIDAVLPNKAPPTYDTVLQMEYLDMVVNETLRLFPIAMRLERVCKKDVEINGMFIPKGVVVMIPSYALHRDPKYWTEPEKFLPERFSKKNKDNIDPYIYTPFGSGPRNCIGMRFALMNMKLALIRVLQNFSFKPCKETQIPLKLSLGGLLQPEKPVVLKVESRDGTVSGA

On to `CCCC(O)C(O)CO` (stereo unspecified), for which the Potency entry in test [1] and in test [2] was “inactive” each time.

Regarding `C[Si](C)(C)Cl`, the Potency result in test [1], in test [2] and in test [3] was “inactive” in each case.

`CCCCCCCC/C=C\CCCCCCCC(=O)OCCOC(=O)CCCCCCC/C=C\CCCCCCCC`: the Potency was 14.7 µM (active) in test [1], 52.2 µM (active) in test [4] and 10.4 µM (active) in test [3].

For the molecule `CCC(C)c1cc([N+](=O)[O-])cc([N+](=O)[O-])c1OC(=O)OC(C)C` (stereo unspecified), in test [1], the Potency is 35.6 µM (active). In addition, in test [2], the Potency entry was “inactive”.

As for `CCN(CC)c1ccc(N)cc1`, the Potency in test [1] is 23.1 µM (active); in test [2], 25.2 µM (active).

Turning to `CC(C(O)c1ccccc1)N(C)CCOC(c1ccccc1)c1ccccc1` (stereo unspecified), the Potency in test [1] was 17.4 µM (active); in test [2] it was 1.69 µM (active).

Regarding `COc1cccc(OC)c1O`, the Potency in test [1] and in test [4] was 35.6 µM (active) in each case. The Potency entry in test [3] was “inactive”.

With `CC(C)(c1cc(Br)c(OCCO)c(Br)c1)c1cc(Br)c(OCCO)c(Br)c1`, the Potency in test [1] was 4.38 µM (active); in test [4], 27.6 µM (active); in test [3] it was 49.2 µM (active).

Regarding `Cc1cccc(Br)c1`, in test [1], the Potency is 40.1 µM (active). For the same molecule, the Potency result in test [2] and in test [3] was “inactive” each time.

In the case of `CCCC(CC)CCCCCCCN` (stereo unspecified), the results for the Potency in test [1], in test [2] and in test [3] were 25.8 µM (active), 28.2 µM (active) and 3.25 µM (active), respectively.

Regarding `CN1CN(C)CN(C)C1`, the Potency result in test [1], in test [4] and in test [3] was “inactive” in each case.

Consider `CC(=O)O[C@@H]1C[C@@H]2CC[C@@]1(C)C2(C)C`, for which the Potency result in test [1] and in test [3] was “inactive” each time. Further, the Potency in test [4] was 39.9 µM (active).

Regarding `CC(C)OC(=O)c1cc(C(=O)OC(C)C)cc([N+](=O)[O-])c1`, the Potency was 0.84 µM (active) in test [1] and 2.33 µM (active) in test [4]. In addition, the Potency entry in test [3] is “inactive”.

Turning to `NC(=O)c1nc(-c2cccc(-c3cc(F)ccc3OCC(F)(F)C(F)(F)F)c2)n[nH]1`, the results for the Potency in test [1] and in test [2] were 28.3 µM (active) and 43.6 µM (active), respectively.

Consider `CCCCCCC(C)Nc1ccc(Nc2ccccc2)cc1` (stereo unspecified), for which the Potency in test [1] was 7.1 µM (active); in test [4], 22.4 µM (active); in test [3], 35.6 µM (active).

Turning to `O=C[C@H](O)[C@H](O)[C@H](O)CO`, the Potency entry in test [1], in test [4] and in test [3] was “inactive” each time.

With `CCN1CCN(c2cc(-c3ccc(F)cc3)c3c(n2)CCCCCC3)CC1`, the activity change, negative = inhibition in test [1] was -5.46% [at 23.6 µM] (inactive). In addition, the Potency in test [2] was 4.65 µM (active).

Regarding `CCCCOC(=O)C(C)CC` (stereo unspecified), the Potency entry in test [1], in test [2] and in test [3] was “inactive” in each case.

For `CC1(C)C(=O)N(CO)C(=O)N1CO`, the Potency entry in test [1] and in test [2] was “inactive” in each case.

As for `COc1cc(C(=O)NS(=O)(=O)c2ccccc2C)ccc1Cc1cn(C)c2ccc(NC(=O)OC3CCCC3)cc12`, the Potency in test [1] was 15.5 µM (active). Also, the Potency entry in test [2] was “inactive”.

Turning to `CC(COC(=O)c1ccccc1)OC(=O)c1ccccc1` (stereo unspecified), the Potency is 15.9 µM (active) in test [1] and 5.64 µM (active) in test [4]. Besides, the Potency result in test [3] was “inactive”.

Consider `CC(C)(C)c1cc(/C=C2\SC(=N)NC2=O)cc(C(C)(C)C)c1O`, for which the Potency is 1.78 µM (active) in test [1] and 11.2 µM (active) in test [3]. In addition, the Potency result in test [2] is “inactive”.

Turning to `O=C(c1ccccc1)c1cc(Cl)ccc1O`, the results for the Potency in test [1] and in test [4] were 33.8 µM (active) and 12 µM (active), respectively. For the same molecule, the Potency entry in test [3] was “inactive”.

For `C=C[C@](C)(O)CC[C@@H]1[C@@]2(C)CCCC(C)(C)[C@@H]2CC[C@@]1(C)O`, the Potency in test [1] was 3.17 µM (active); in test [4], 31.7 µM (active); in test [3], 5.03 µM (active).

As to `C/C=C/C(=O)C1=C(C)CCCC1(C)C`, the Potency result in test [1] and in test [2] was “inactive” in each case.

On to `C=CC(=O)OCCOCC(CC)(COCCOC(=O)C=C)COCCOC(=O)C=C`, for which the Potency in test [1] was 26.3 µM (active). Moreover, the Potency entry in test [2] was “inactive”.

Turning to `COc1cc(C=C2CCC/C(=C\c3ccc(O)c(OC)c3)C2=O)ccc1O`, the Potency in test [1] is 15.5 µM (active). Also, the Potency entry in test [2] was “inactive”.

Regarding `CCc1cccc(CC)c1NC(=O)C(=O)O`, the Potency entry in test [1], in test [2] and in test [3] was “inactive” throughout.

Consider `ClC/C=C\CCl`, for which the Potency entry in test [1] and in test [3] was “inactive” in each case. Moreover, the Potency in test [4] is 11.7 µM (active).

Turning to `S=C(SSSSSSC(=S)N1CCCCC1)N1CCCCC1`, in test [1], the Potency is 7.83 µM (active). The activity change, negative = inhibition in test [2] was -18.7% [at 15.8 µM] (inactive).

Take `COc1cccc(O)c1`: the Potency entry in test [1], in test [2] and in test [3] was “inactive” each time.

Take `CC(C)=C1CC[C@@H](C)CC1=O`: the Potency entry in test [1] and in test [2] was “inactive” in each case.

For `CCCCCCCCCCCC(=O)N(CC)CC`, the Potency in test [1] was 50.2 µM (active). The Potency entry in test [2] and in test [3] was “inactive” throughout.
